The text below walks through data of PubChem BioAssay (NCATS).

“And” between values parts separate entries of the source, which are not always exact repeats. Equal values may be shown once. Results filed as inconclusive are left out. The source made the active and inactive calls. Unless noted, calls come from the whole dose curve; as a rule, active = well fitted curve in the direction sought with a large enough effect; inconclusive = small, poorly fitted or top-dose-only effect, or another doubt; inactive = no such curve, though single readings can be large; an effect the other way counts as inactive or inconclusive.

Assay [1] can be described thus: Cell Viability - N2a (AID 540).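 Note: plate controls were DMSO alone for no effect and tamoxifen control for full effect; nearly all actives have a fitted effect of over 45% in size.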 To be noted: N2a mouse neuroblastoma cell viability; activity change, negative = cytotoxicity: at 92.2 µM (top of the series). Put shortly:
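Mouse neuroblastoma N2a cells, 1500/well, exposed to compounds 40 h at 37 °C in complete medium. Viability measured as cellular ATP by CellTiter-Glo luminescence; AC50 from Hill fits of concentration-response.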

Assay [2] in a line: Cell Viability - SH-SY5Y (AID 544).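 For viability change, negative = cytotoxic: 0% = DMSO alone and -100% = 100 µM tamoxifen.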 Note: nearly all actives have a fitted effect of over 55% in size. Note: potency is the fitted concentration of half-maximal effect. The conditions noted are these: SH-SY5Y neuroblastoma cell viability; viability change, negative = cytotoxic: at 92.2 µM (top of the series). Put shortly: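 SH-SY5Y human neuroblastoma cells (1500/well) incubated 5 h, then compound-treated 40 h at 37 °C in complete medium. Viability read as intracellular ATP by CellTiter-Glo luminescence after 20 min; AC50 from Hill-equation fits of qHTS concentration-response.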

Assay [3] can be described thus: Cell Viability - Renal Proximal Tubule (AID 545).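 Note: 0% = DMSO only and -100% = 100 µM tamoxifen; nearly all actives have a fitted effect of over 40% in size.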 Put shortly: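 Viability taken as intracellular ATP (CellTiter-Glo luminescence) after 40 hr, 37 °C compound treatment of primary proximal tubule cells from rat kidney, 1000 cells/well; Hill-equation fits of qHTS concentration-response data gave AC50.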
Assay [4] has as its target Cytochrome P450 3A4 (Homo sapiens) (UniProt P08684). Put plainly: qHTS Assay for Inhibitors and Substrates of Cytochrome P450 3A4 (AID 884). Note: % is set by controls: 0 for no effect and ±100 for the full control effect; nearly all actives have a fitted effect of over 50% in size. Put shortly:
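20 nM human CYP3A4 with 25 uM Luciferin-PPXE (at KM) in 200 mM KPO4, preincubated 10 min with compound; NADPH regeneration started a 60 min RT reaction. Luciferin detected by luminescence, normalized to 57 uM ketoconazole as full inhibition.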
A general note: qHTS replaces the single test concentration by a dilution series.

The nature of assay [5]: Cell Viability - LYMP2-001 (AID 921).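 Note: 0% = DMSO only and full inhibition = tetraoctylammonium bromide control wells; nearly all actives have a fitted effect of over 70% in size.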 Put shortly:
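Cellular ATP loss read by luciferase luminescence after 24 h compound exposure at 37 C in complete medium. LYMP2-001 lymphoblastoid cells, 2500/well; qHTS concentration-response data fitted with Hill equation for AC50.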

A short description of assay [6]: Cell Viability - LYMP2-003 (AID 965).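 Note: cells exposed to compounds for 24 h before reading; 0% = DMSO only and full effect = 92 µM tetraoctylammonium bromide; nearly all actives have a fitted effect of over 50% in size.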 Put shortly: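 CellTiter-Glo luminescence quantified ATP loss after 24 h compound treatment of LYMP2-003 lymphoblastoid cells at 37 C. Titration series were fitted with the standard Hill equation to give AC50.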
Assay [7] in a line: Cell Viability - LYMP2-015 (AID 971).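 Note: 0% = DMSO only and full effect = 92 µM tetraoctylammonium bromide; nearly all actives have a fitted effect of over 55% in size.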 Summed up: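 LYMP2-015 human lymphoblastoid cells (2500/well) in complete medium, compound-treated 24 h at 37 C; viability read as cellular ATP by CellTiter-Glo luminescence after 30 min at room temperature. AC50 from Hill-equation fits of qHTS concentration-response data.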
Assay [8] in a line: Cell Viability - LYMP2-019 (AID 973).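 Note: 0% = DMSO alone and full effect = 92 µM tetraoctylammonium bromide; nearly all actives have a fitted effect of over 55% in size.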 Summed up: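 Human lymphoblastoid LYMP2-019 cells (2500/well) preincubated 5 h at 37 C, then treated 24 h at 37 C in complete medium. Viability by CellTiter-Glo ATP luminescence after 30 min at room temperature; AC50 from Hill fits.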
Assay [9] is described as follows: Cell Viability - LYMP2-002 (AID 977).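 Note: plate controls were DMSO only for no effect and 92 µM tetraoctylammonium bromide for full effect.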 Summed up: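 Luminescent ATP readout (CellTiter-Glo, 30 min room temperature) after 24 h compound exposure at 37 C of a human lymphoblastoid line, 2500 cells/well. AC50 values derived by standard Hill fitting of qHTS concentration-response data.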
A short description of assay [10]: Cell Viability - LYMP2-008 (AID 980). For activity change, negative = cytotoxicity: % is set by controls: 0 for no effect and ±100 for the full control effect. Note: nearly all actives have a fitted effect of over 60% in size. Note: potency is the fitted concentration of half-maximal effect. Summed up: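 LYMP2-008 lymphoblastoid cells (2500/well) plated 5 h, then treated 24 h at 37 C in complete medium. Viability read as intracellular ATP by CellTiter-Glo luminescence after 30 min at room temperature; AC50 from Hill fits.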
The nature of assay [11]: Cell Viability - LYMP2-010 (AID 981). Note: nearly all actives have a fitted effect of over 55% in size. Note: potency is the fitted concentration of half-maximal effect. Put shortly:
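Human lymphoblastoid LYMP2-010 cells (2500/well) treated 24 h at 37 C in complete medium; viability read as intracellular ATP by CellTiter-Glo luminescence. AC50 from Hill fits of concentration-response data; tetraoctylammonium bromide positive control.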

A short description of assay [12]: Cell Viability - LYMP2-012 (AID 982).
A short description of assay [13]: Cell Viability - LYMP2-020 (AID 986). Put shortly:
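Human lymphoblastoid LYMP2-020 cells (2500/well) preincubated 5 h at 37 C, then treated 24 h at 37 C. Viability measured as intracellular ATP by CellTiter-Glo luminescence after 30 min at room temperature; AC50 from Hill fits.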

Assay [14] can be described thus: Cell Viability - LYMP2-022 (AID 987).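 For viability change, negative = cytotoxic: 0% = DMSO alone and full effect = tetraoctylammonium bromide at 92 µM.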 Note: potency is the fitted concentration of half-maximal effect. Summed up: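 LYMP2-022 lymphoblastoid cells (2500/well, complete medium) were treated with compounds for 24 hours at 37 C; intracellular ATP was then read by CellTiter-Glo luminescence after 30 min at room temperature. AC50 values were derived from Hill-equation fits.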
The nature of assay [15]: Cell Viability - LYMP1-002 - Assay at 40 hr (AID 994).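 Note: 0% = DMSO only and full inhibition = 92 µM tetraoctylammonium bromide; nearly all actives have a fitted effect of over 60% in size.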 Put shortly: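 LYMP1-002 human lymphoblastoid cells (2500/well, complete medium) were treated with compounds for 40 hr at 37 C. Intracellular ATP was measured by CellTiter-Glo luminescence, and AC50 values came from Hill-equation fits of concentration-response data; tetraoctylammonium bromide was the positive control.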

Assay [16] is described as follows: qHTS assay for small molecule agonists of retinoid X receptor alpha signaling (AID 588544). To be noted: HEK293T RXRa-UAS-bla, beta-lactamase reporter, 18 h; 530 nm emission.
A short description of assay [17]: qHTS assay for small molecule antagonists of retinoid X receptor alpha signaling (AID 588546; active = well fitted inhibition curve with a large enough effect in the signal ratio, with a control signal flat, not every such curve was filed as active; the % refers to the signal ratio;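 note: cells stimulated with 9-cis-retinoic acid as agonist; % is set by controls: 0 for no effect and ±100 for the full control effect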). The conditions noted are these: HEK293T RXRa-UAS-bla, beta-lactamase ratio, antagonist mode; measured here: W530 green channel, cytotoxicity proxy. Put shortly:
(§1)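 Beta-lactamase reporter inhibition, read as CCF4 fluorescence ratio (ex 405, em 460/530 nm) after 2 h at RT. HEK293T UAS-bla cells, 2500/well, were stimulated with 9-cis-RA at 500 or 100 nM final alongside test compound for 18 h at 37 C.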

The target in assay [18] is Retinoic acid receptor RXR-alpha (Homo sapiens) (UniProt P19793). The description is as above. The conditions noted are these: HEK293T RXRa-UAS-bla, beta-lactamase ratio, antagonist mode. Put shortly: as §1
Sequence of Retinoic acid receptor RXR-alpha (Homo sapiens) (P19793 whole entry, looked up): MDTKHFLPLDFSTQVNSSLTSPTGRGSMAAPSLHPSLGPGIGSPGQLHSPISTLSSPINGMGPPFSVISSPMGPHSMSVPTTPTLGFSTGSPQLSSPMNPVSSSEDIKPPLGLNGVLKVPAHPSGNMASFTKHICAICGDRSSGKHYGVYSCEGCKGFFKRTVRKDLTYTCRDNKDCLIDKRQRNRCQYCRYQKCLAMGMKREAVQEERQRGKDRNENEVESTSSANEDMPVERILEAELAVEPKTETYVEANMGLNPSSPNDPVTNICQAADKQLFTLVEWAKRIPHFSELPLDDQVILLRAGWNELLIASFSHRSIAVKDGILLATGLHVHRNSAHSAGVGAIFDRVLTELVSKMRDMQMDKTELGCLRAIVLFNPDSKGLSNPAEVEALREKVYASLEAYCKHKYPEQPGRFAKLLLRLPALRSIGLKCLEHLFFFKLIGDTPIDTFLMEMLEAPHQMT
Assay [19] concerns the target Tumor necrosis factor (Homo sapiens) (UniProt P01375). Kind of assay: qHTS assay to identify small molecules that stimulate Tumor Necrosis Factor-alpha (TNF-alpha) secretion (AID 651757; active = well fitted curve in the direction sought with a large enough effect in the signal ratio; the % refers to the signal ratio; note: 0% is about no effect). Put shortly:
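THP-1 cells (3000/well) exposed to compounds 17 hrs at 37 C. Secreted TNF-alpha detected by HTRF with cryptate- and XL665-labeled anti-TNF-alpha antibodies after 3 hr at room temperature.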

The nature of assay [20]: qHTS assay for small molecule antagonists of the retinoid-related orphan receptor gamma (ROR-gamma) signaling pathway - cell viability counter screen (AID 720652; active = well fitted curve in the direction sought with a large enough effect in the repeat runs; an effect the other way counts as inactive or inconclusive;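 note: CHO reporter cells with doxycycline-induced ROR-gamma expression; compound exposure lasted 16 hr before ATP read; % is set by controls: 0 for no effect and ±100 for the full control effect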). Put shortly: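 CHO cells carrying TET-inducible ROR and RORE-luciferase reporter, plated 5 hr, then dosed with compound plus doxycycline. After 16 hr at 37 C, viability read as intracellular ATP by CellTiter-Glo luminescence.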

Sequence of Cytochrome P450 3A4 (Homo sapiens) (P08684 whole entry, looked up): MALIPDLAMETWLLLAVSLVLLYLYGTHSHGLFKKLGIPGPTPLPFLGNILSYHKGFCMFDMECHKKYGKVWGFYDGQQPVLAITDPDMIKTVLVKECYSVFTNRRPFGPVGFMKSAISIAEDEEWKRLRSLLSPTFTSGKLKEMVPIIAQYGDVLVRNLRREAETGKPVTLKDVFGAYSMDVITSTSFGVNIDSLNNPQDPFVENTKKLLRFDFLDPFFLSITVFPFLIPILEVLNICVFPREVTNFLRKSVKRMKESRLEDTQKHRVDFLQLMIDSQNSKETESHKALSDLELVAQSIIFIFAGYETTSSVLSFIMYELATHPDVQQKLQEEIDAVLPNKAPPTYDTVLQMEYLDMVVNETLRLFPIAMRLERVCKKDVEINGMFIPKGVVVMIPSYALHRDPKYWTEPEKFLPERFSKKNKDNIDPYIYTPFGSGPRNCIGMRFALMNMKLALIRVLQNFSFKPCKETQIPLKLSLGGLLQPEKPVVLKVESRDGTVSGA
Sequence of Tumor necrosis factor (Homo sapiens) (P01375 whole entry, looked up): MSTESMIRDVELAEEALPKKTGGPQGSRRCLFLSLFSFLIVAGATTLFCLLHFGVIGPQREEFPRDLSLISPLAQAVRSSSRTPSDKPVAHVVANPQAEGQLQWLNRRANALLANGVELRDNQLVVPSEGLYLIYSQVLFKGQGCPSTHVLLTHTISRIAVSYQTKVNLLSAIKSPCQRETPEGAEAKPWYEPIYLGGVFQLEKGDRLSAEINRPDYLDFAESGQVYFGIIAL

As for `N#C/C(N)=C(/N)C#N`, the Potency entry in assay [1], in assay [2], in [4], in [5], in [6] and in assay [7] was “inactive” each time. In addition, the Potency result in assay [8], in assay [9], in assay [10], in assay [11], in assay [12] and in assay [13] was “inactive” throughout. For the same molecule, the Potency entry in assay [14], in assay [15] and in assay [20] was “inactive” throughout. Moreover, the result in assay [3] and in assay [19] was inactive. Further, the results for the max response in assay [16], in [17] and in assay [18] were -4.63%, -2.22% and 2% (inactive), respectively.

In the case of `O=[N+]([O-])c1ccc2c3c(cccc13)CC2`, the Potency entry in assay [1], in assay [5], in assay [6], in [7], in assay [8] and in [9] was “inactive” in each case. Also, the Potency result in [10], in assay [11], in assay [12], in assay [13], in assay [14] and in assay [15] was “inactive” each time. The Potency result in assay [20] was “inactive”. In addition, the molecule was classed as inactive in assay [3] and in [19]. Besides, the max response is 20.4% and -8.69% in [16]; -3.8% and -0.996% in assay [17]; 28.1% (inactive) and 10.3% (inactive) in assay [18].

For `CCCCCCCCCCCCCl`, the Potency entry in [1], in assay [2], in assay [4], in assay [5], in assay [6] and in assay [7] was “inactive” in each case. Further, the Potency entry in assay [8], in [9], in assay [10], in assay [11], in assay [12] and in [13] was “inactive” each time. Also, the Potency result in assay [14], in assay [15] and in assay [20] was “inactive” in each case. For the same molecule, the result in [3] and in [19] was inactive. Also, the results for the max response in [16], in [17] and in assay [18] were -9.69%, -8.5% and -4.83% (inactive), respectively.

On to `ClCCBr`, for which the Potency result in assay [1], in assay [2], in assay [4], in assay [5], in assay [6] and in assay [7] was “inactive” in each case. Also, the Potency result in assay [8], in assay [9], in assay [10], in assay [11], in assay [12] and in [13] was “inactive” in each case. Moreover, the Potency entry in assay [14], in [15] and in assay [20] was “inactive” in each case. Moreover, the molecule was classed as inactive in assay [3] and in [19]. The figures for the max response in assay [16], in assay [17] and in assay [18] were -16.9%, -4.86% and -1.05% (inactive), respectively.

As to `Cc1cccc(C)c1N`, the Potency result in assay [1], in [2], in [4], in assay [5], in [6] and in assay [7] was “inactive” throughout. In addition, the Potency entry in assay [8], in assay [9], in assay [10], in assay [11], in [12] and in assay [13] was “inactive” in each case. The Potency result in assay [14] and in assay [15] was “inactive” each time. The result in assay [3] and in assay [19] was inactive. Further, the max response in [16] is -2.21%; in assay [17], -4.18%; in assay [18], 17.5% (inactive).

Turning to `Cc1ccc(N)c(N)c1`, the Potency in [2] was 12.6 µM (active); in assay [10] it was 39.8 µM (active); in assay [11], 12.6 µM (active); in assay [14] it was 12.6 µM (active). Also, the molecule was called inactive in assay [3]. The max response is -6.94% in assay [16], 1.53% in assay [17] and -10.9% (inactive) in assay [18].

`CCCCOC(=O)c1ccccc1N`: the Potency result in assay [1], in [2], in assay [4], in [5], in assay [6] and in [7] was “inactive” in each case. The Potency entry in assay [8], in assay [9], in assay [10], in [11], in [12] and in assay [13] was “inactive” each time. The Potency entry in assay [14], in [15] and in [20] was “inactive” each time. For the same molecule, the molecule was called inactive in assay [3] and in assay [19]. In addition, the max response in assay [16] was -10.9%; in assay [17], -0.876%; in [18] it was 6.01% (inactive).

For `Oc1c(Cl)cccc1Cl`, the Potency entry in assay [1], in assay [2], in [4], in [5], in assay [6] and in assay [7] was “inactive” each time. Moreover, the Potency entry in assay [8], in assay [9], in [10], in [11], in assay [12] and in assay [13] was “inactive” throughout. In addition, the Potency result in [14], in assay [15] and in assay [20] was “inactive” in each case. The molecule was called inactive in assay [3] and in assay [19]. Moreover, the max response is 9.22% in [16], -9.58% in assay [17] and 27.8% (inactive) in assay [18].
